Assay results as given in PubChem BioAssay AID624054 (National Center for Advancing Translational Sciences (NCATS), 2012).
Active and inactive are the calls of the source.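 How the source made its calls: active means IC50 at or below 10 µM; inconclusive means IC50 above 10 µM but below 20 µM; inactive means IC50 of 20 µM or more.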

Target: Neuropeptide S receptor (Homo sapiens) (UniProt Q6W5P4)
Experiment: Robust Characterization of cAMP Signal Transduction for Antagonists of the Neuropeptide S Receptor: SAR
Conditions: CHO-NPSR cells, NPS-stimulated cAMP, TR-FRET
Source text: Neuropeptide S receptor (NPSR), previously known as GPR154, is a recently de-orphanized G protein coupled receptor. Its endogenous ligand is the 20 amino acids peptide Neuropeptide S (NPS). […] NPS and its receptor are found in various tissues. Specifically they are highly expressed in brain areas that have been implicated in modulation of arousal, stress and anxiety. Central administration of NPS in mice produces an unusual profile of activity by inducing wakefulness and arousal, while at the same time suppressing anxiety. Therefore, NPSR may represent a novel drug target for the treatment of sleep and anxiety disorders. To identify NPSR antagonists, we developed a cell-based cAMP assay. NPS can stimulate the production of cAMP in Chinese hamster ovary cells stably expressing NPS receptor. This change in intracellular cAMP level can be detected by a homogeneous LANCE cAMP assay based on the TR-FRET (time resolved fluorescence resonance energy transfer) between a europium-labeled cAMP tracer complex and a cAMP-specific antibody labeled with Alexa Fluor 647. The europium-labeled cAMP tracer complex is formed by the tight interaction between Biotin-cAMP (b-cAMP) and streptavidin labeled with Europium-W8044 chelate (Eu-SA). Light pulse at 320 nm excites the europium of the cAMP tracer and the energy emitted is transferred to the Alexa molecule bound to the cAMP antibody, generating a TR-FRET signal at 665 nm. Residual energy from the europium will produce a light at 620 nm. The native unlabeled cAMP from cell lysates competes with the europium-cAMP tracer for antibody binding and reversely reduces the emission signal of Alexa by interrupting FRET between the two labeled molecules. Both emission signals from the FRET donor (620 nm) and the acceptor (665 nm) can be detected by a plate reader in the TRF mode. Expression of result in fluorescence ratio (665 nm/620 nm) helps to normalize differences due to cell density and reagent dispensing. This assay was successfully optimized to a 1536-well plate format. Select compounds from the primary screen (AID 1461) were chosen for confirmation based on potency, efficacy, SAR, and activity across other assays in PubChem and at NCGC. Other compounds are analogs of active compounds from the primary screen. […]
A Chinese hamster ovary (CHO) cell line stably expressing the NPS receptor (CHO-NPSR) was obtained from Dr. Heilig lab at NIAAA and maintained in F-12 Kaighn's media (Invitrogen, Carlsbad, CA, 21127) supplemented with 10 % FBS, 100 units/ml penicillin, 100 ug/ml streptomycin and 250 ug/ml geneticin at 37C, 5% CO2 in a humidified atmosphere. […] IC50 values were determined from concentration-response data modeled with the standard Hill equation. […]

Neuropeptide S receptor (Homo sapiens), sequence (Q6W5P4 whole entry, looked up): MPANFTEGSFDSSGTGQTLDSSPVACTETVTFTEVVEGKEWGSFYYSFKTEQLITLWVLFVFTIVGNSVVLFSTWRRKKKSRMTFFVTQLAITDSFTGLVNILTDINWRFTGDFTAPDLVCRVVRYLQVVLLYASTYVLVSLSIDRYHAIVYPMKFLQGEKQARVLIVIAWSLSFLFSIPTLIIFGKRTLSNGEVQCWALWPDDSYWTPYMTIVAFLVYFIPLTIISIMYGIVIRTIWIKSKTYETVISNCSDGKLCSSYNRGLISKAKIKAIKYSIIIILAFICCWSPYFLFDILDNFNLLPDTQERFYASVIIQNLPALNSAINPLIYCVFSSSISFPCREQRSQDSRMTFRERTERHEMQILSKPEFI

IC50, active:
CCC(C)(CCN1CCOCC1)N(Cc1cc2ccccc2n(C)c1=O)C(=O)C1CCCCC1 (centres undefined) 17.6 nM
COc1ccc(C2c3c(ncn(CCN4CCOCC4)c3=N)Oc3ccc4ccccc4c32)cc1OC (centres undefined) 296 nM
Cc1c(P(=S)(c2ccccc2)c2ccccc2)[n+]2ccccc2n1C/C=C/c1ccccc1 22.1 nM
O=C1OC(c2ccccc2)(c2ccccc2)N2CCN(C(=O)NCc3ccc(F)cc3)CC12 (centres undefined) 208 nM
